# Source: PubChem BioAssay (NCI)
# This is part of a sample that, as a whole, favours compounds with a hit. Of some 83,000 tested, about 20% had one in any assay.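 Negative percent growth values reflect cell death: -40 means 40% of the cells present at the start died, and -100 means all died.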 Values without a mark were called inactive. Activity calls are given as the source filed them. The calls were made as follows: active = growth percent below 10; inactive = the rest.
# Test system: HL-60(TB) leukemia
# Assay: NCI-60 one-dose screen, 48 h (100 = growth as untreated, 0 = no growth, -100 = all killed)
# Settings: 10 µM unless noted
row,SMILES,growth
1,CS(=O)(=O)Nc1cc(-c2ccc3ncc(C#N)c(N[C@H](CO)c4ccccc4)c3c2)cnc1Cl,25%
2,C#Cc1nc(C2=C(C)C(O)/C(=N/O)C2)cs1 (configuration not stated),-37.9% (active)
3,CCCCCCCn1cc2c(NCCc3ccccc3)ncnc2n1,106%
4,CCCCCCOC(=O)c1cc(-c2ccc(F)cc2)nc2ccccc12,77.8%
5,C=CCSC1=NC2C(N(CC)C(=O)N2CC)N1/N=C/C=C/c1ccccc1OC (configuration not stated),45.6%
6,COc1c(N2CC3CCCNC3C2)c(F)cc2c(=O)c(C(=O)N/N=C/c3ccc4c(c3)OCO4)cn(C3CC3)c12 (configuration not stated),75.8%
7,CN1CCN(Cc2ccc(NC(=O)c3cncc(C#Cc4cnc5[nH]ncc5c4)c3)cc2C(F)(F)F)CC1,8.94% (active)
8,CC(C)(C)n1cc(-c2ccnc(NCCCNS(=O)(=O)c3cccc(F)c3)n2)c(-c2ccc(Cl)c(O)c2)n1,128%
9,O=C1[C@@H]2Cc3c([nH]c4ccccc34)[C@@H](c3ccc(Cl)cc3)N2C(=O)CN1C1CCN(Cc2ccccc2)CC1,-9.39% (active)
10,CC(=NNc1ncnc2ccccc12)c1ccc(S(C)(=O)=O)cc1,98.9%
11,Cc1ccc(/C=C/c2nn3c(-c4ccco4)nnc3s2)cc1C,91.4%
12,COc1cc(-c2nn(C(C)(C)C)cc2-c2ccnc(NCCCNS(=O)(=O)c3ccc(Cl)cc3)n2)ccc1Cl,64.9%
13,N#Cc1c(-c2cccs2)cc(-c2cnccn2)nc1SCC(=O)N/N=C/c1ccncc1,118%
14,COc1ccc(/C=C/C(=O)c2ccc(NC(=O)CSc3nnc(-c4ccc5nc(-c6ccc(Cl)cc6)[nH]c5c4)o3)cc2)cc1,78.6%
15,O=C(CCCCCCNC(=O)C(O)(O)C(F)(F)F)Nc1ccc(-c2ccccc2)cc1,13.1%
16,Cc1ccc(-c2cc3nc(C(Cl)Cl)nc(-c4ccco4)n3n2)cc1,-11.9% (active)

row,SMILES,growth
1,O=C(CSc1nnc(-c2ccc(Cl)cc2)n1-c1ccccc1)Nc1ccc(F)cc1,95.3%
2,IP(CCCSc1n(Cc2ccc3ccccc3c2)c(-c2ccccc2)c(-c2ccccc2)[n+]1Cc1ccc2ccccc2c1)(c1ccccc1)(c1ccccc1)c1ccccc1,-29.1% (active)
3,Brc1cc(-c2cc(-c3ccc4c(c3)OC=CO4)[nH]n2)cs1,91.6%
4,COc1ccc(CCN2C(=O)CSC2=S)cc1,54.6%
5,c1ccc(-c2n(Cc3ccc4ccccc4c3)c3c4ccccc4c4ccccc4c3[n+]2Cc2ccc3ccccc3c2)cc1,-61.4% (active)
6,NS(=O)(=O)c1ccc(Nc2nc(N/N=C/CCc3ccccc3)nc(Nc3ccccc3)n2)cc1,107%
7,N/C(=N\C(N)=N\c1nc2ccccc2s1)c1ccncc1Cl,6.91% (active)
8,O=C1Nc2ccc(Cl)cc2/C1=C/c1ccc(OCc2ccc(Br)cc2F)cc1,98%
9,CSc1nccc(-c2c(-c3ccc(F)c(OCc4ccc(F)cc4)c3)nc3sccn23)n1,78%
10,Nc1ccc(Nc2ncnc3sc4c(c23)CCN(Cc2ccccc2)C4)cc1,102%
11,O=C(CSc1nnc(-c2ccc(Cl)cc2)n1-c1ccccc1)Nc1ccc(Cl)cc1,79.8%
12,O=C(c1cccc(F)c1)n1ccc2cc(NC(=S)Nc3cccnc3)ccc21,85.8%
13,CN1CCN(c2ccc(Nc3nc(NCCNC(=O)c4ccccc4)c4sccc4n3)cc2)CC1,22.2%
14,O=C1c2cc(Br)ccc2-n2c1nc1cc(Br)ccc1c2=O,80%
15,O=S(=O)(Nc1ccc(C2CC2)cc1)c1ccc(-c2cnc(C3CC3)o2)cc1,38.9%
16,CC(=C(c1ccc(OCCN2CCCC2)cc1)c1ccc(OCCN2CCCC2)cc1)c1ccc(Cl)cc1,-53.7% (active)
